Here are results for 52 molecules from PubChem BioAssay (EPA / NIEHS).

Assay [1] in a line: ACEA_AR_agonist_AUC_viability: ACEA Biosciences xCELLigence Real-Time Cell Analysis on Androgen Receptor Agonism for Viability (AID 2283775).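 As to AC50: viability read 80 hours after compound addition.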 A digest of the protocol: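 Viability endpoint from xCELLigence impedance in 22Rv1 prostate cells at 80 h. Eight-point series, 100 uM maximum final.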
Assay [2] is described as follows: ACEA_AR_antagonist_AUC_viability: ACEA Biosciences xCELLigence Real-Time Cell Analysis on Androgen Receptor Antagonism for Viability (AID 2283776).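 Also: 22Rv1 human prostate cancer cells growing on impedance electrode plates; area under impedance growth curve at 80 h after dosing as viability; hits lower the growth signal relative to DMSO meaning cytotoxicity.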 A digest of the protocol:
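Impedance read-out (RT-CES): area under growth curve at 80 h post-dose, loss of signal scored vs DMSO baseline. 22Rv1 cells; 8-pt 1:4 series, top 100 uM final, ≤0.5% DMSO; biological duplicate.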

Assay [3] is described as follows: ACEA_ER_AUC_viability: ACEA Biosciences xCELLigence Real-Time Cell Analysis on Estrogen Receptor Agonism for Viability (AID 2283782).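 Also: hit means loss of impedance signal meaning reduced cell growth or viability.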 A digest of the protocol:
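Read-out: real-time electrical impedance (RT-CES) area under curve, loss of signal taken as reduced viability, normalized to DMSO baseline. T-47D cells, charcoal-stripped serum medium, compounds up to 100 uM final, continuous exposure, 80 h.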

Assay [4] deals with AR (gene 367) (UniProt P10275). Put plainly: ACEA_AR_agonist_80hr: ACEA Biosciences xCELLigence Real-Time Cell Analysis on Androgen Receptor Agonism for Proliferation (AID 2283783).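 Also: hits increase impedance growth signal above DMSO baseline.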 A digest of the protocol:
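Impedance (RT-CES) growth signal at 80 h post-dose; 22Rv1 cells, 8-pt 1:4 series, top 100 uM final, DMSO ≤0.5%; duplicate plates; gain-of-signal fit relative to DMSO baseline.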

Assay [5] deals with AR (gene 367) (UniProt P10275). As to the kind of experiment: ACEA_AR_antagonist_80hr: ACEA Biosciences xCELLigence Real-Time Cell Analysis on Androgen Receptor Antagonism for Proliferation (AID 2283787).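 Also: 22Rv1 human prostate cancer cells with growth followed by electrical impedance; hits lower the impedance growth signal relative to DMSO.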 A digest of the protocol: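 Measures real-time proliferation of 22Rv1 prostate cancer cells by electrode impedance at 80 hours after dosing. Test articles ran at eight concentrations (1:4 steps, top 100 uM final) in biological duplicate.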

A short description of assay [6]: STM_H9_NormalizedViability: Cytotoxicity Assessment at 120 hours in the Stemina devTOX quickPredict H9 human embryonic stem cell (hESC)-based Assay (AID 2283784). A digest of the protocol: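 Here, H9 cells received test compound with daily medium renewal. Each plate included methotrexate references (1uM, 5 nM), 0.1% DMSO and media blanks; CellTiter-Fluor RFU was normalized to DMSO.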

Inconclusive results are not listed. Active and inactive are the calls of the source. The calls were made as follows: active = hit-call score of the fitted dose curve at least 0.9, where 1 is the maximum; inconclusive = response in the unintended direction; inactive = score below 0.9.

Chain of AR (gene 367) (P10275 whole entry, looked up): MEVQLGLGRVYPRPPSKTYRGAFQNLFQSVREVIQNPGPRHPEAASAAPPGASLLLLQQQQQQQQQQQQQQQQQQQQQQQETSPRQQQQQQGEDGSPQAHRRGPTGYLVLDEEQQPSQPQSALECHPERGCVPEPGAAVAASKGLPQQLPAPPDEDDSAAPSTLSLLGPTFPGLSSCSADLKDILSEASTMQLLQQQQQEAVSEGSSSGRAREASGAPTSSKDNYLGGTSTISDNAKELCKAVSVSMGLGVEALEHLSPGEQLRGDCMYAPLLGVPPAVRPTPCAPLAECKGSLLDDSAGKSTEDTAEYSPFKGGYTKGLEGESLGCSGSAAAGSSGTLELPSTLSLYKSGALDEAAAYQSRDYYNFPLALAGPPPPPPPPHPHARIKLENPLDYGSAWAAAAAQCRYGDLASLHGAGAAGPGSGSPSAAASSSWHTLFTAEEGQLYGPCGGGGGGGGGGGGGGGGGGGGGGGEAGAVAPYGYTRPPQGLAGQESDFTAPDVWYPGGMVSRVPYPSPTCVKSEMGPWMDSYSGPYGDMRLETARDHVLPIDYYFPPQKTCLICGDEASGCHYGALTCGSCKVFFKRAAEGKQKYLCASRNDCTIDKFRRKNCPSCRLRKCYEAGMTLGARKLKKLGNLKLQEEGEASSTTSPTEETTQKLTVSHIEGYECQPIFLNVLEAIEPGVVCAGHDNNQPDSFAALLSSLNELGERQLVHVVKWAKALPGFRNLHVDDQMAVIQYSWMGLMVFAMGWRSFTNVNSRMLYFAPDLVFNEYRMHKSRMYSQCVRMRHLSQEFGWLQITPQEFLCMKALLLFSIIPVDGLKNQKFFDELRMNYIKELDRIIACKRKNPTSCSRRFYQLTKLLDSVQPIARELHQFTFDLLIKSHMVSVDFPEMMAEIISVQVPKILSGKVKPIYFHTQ

Take `CCOC(=O)C1CC(=O)C(=C(O)C2CC2)C(=O)C1` (stereo not given): the molecule was classed as inactive in assay [1] and in assay [2]. Turning to `CCCCOC(=O)C(C)O` (stereo not given), the molecule was classed as inactive in assay [1], in assay [2] and in assay [3].

By AC50 is commonly meant the midpoint of the concentration-response curve, whichever way the signal moves. As to `CCCCCCCC/C=C\CCCCCCCC(=O)OCC(O)CO` (stereo not given), the molecule was classed as inactive in assay [2] and in assay [5]. For the same molecule, the results for the AC50 in assay [3] and in assay [4] were 50 µM (active) and 27.9 µM (active), respectively. In the case of `CCOCN(C(=O)CS(=O)(=O)O)c1c(C)cccc1CC`, in assay [3], the molecule was classed as inactive. Same read-out and setting: the same measure for `O=C1c2ccccc2C(=O)c2c(Cl)cccc21`: “inactive”. For the molecule `Cc1ccc(O)c(-n2nc3ccccc3n2)c1`, the call in assay [1] and in assay [2] was inactive. Regarding `CCN=c1cc2oc3cc(NCC)c(C)cc3c(-c3ccccc3C(=O)OCC)c-2cc1C`, the concentration at half-maximal activity (AC50) is 0.0138 µM (active) in assay [1]; 0.0138 µM (active) in assay [2]; 5.61 µM (active) in assay [3]; 0.116 µM (active) in assay [6]; 0.0436 µM (active) in assay [5]. Further, the outcome in assay [4] was inactive. In the case of `CC(C)Nc1ccc(NC(C)C)c2c1C(=O)c1ccccc1C2=O`, the molecule was classed as inactive in assay [1] and in assay [2]. `CCCCCCCCCCCCCC[P+](CCCC)(CCCC)CCCC`: the AC50 in assay [1] was 0.0138 µM (active); in assay [2], 0.0138 µM (active); in assay [3], 1.73 µM (active); in assay [5], 0.0436 µM (active). For the same molecule, in assay [4], the call was inactive. In the case of `CN(C(=O)C(F)(F)C(F)(F)C(F)(F)F)[Si](C)(C)C`, in assay [3], the molecule was classed as inactive. Consider `CC(C)OC=O`, for which the result in assay [1] was inactive. On to `O=S(=O)(OCC(F)(F)F)C(F)(F)C(F)(F)C(F)(F)C(F)(F)F`, for which the result in assay [3] was inactive. Same read-out and setting: the same measure for `Brc1nc2ccccc2s1`: “inactive”; for `Nc1c(Br)cc([N+](=O)[O-])cc1Br`: “inactive”; for `CC(C)CCCC(C)CCO` (stereo not given): “inactive”. As for `O=C1c2c(O)ccc(Nc3ccc(CCO)cc3)c2C(=O)c2c([N+](=O)[O-])ccc(O)c21`, the AC50 in assay [3] was 88.8 µM (active). Consider `CCOC(=O)CCC(C)=O`, for which, in assay [3], the molecule was called inactive. On to `Cc1cc(=O)[nH]c(C(C)C)n1`, for which, in assay [3], the molecule was called inactive. Regarding `CCOCOCC`, the call in assay [3] was inactive. For `O=C(c1ccccc1)c1ccc(Cl)cc1`, in assay [3], the AC50 was 28.4 µM (active). For the molecule `CCc1cccc(C)c1N(C(=O)C(=O)O)C(C)COC` (stereo not given), in assay [3], the call was inactive. The same measure, in the same setting: the same measure for `N#CCCOCCC#N`: “inactive”. As for `Oc1ccc(C2(c3ccc(O)c(C4CCCCC4)c3)CCCCC2)cc1C1CCCCC1`, in assay [3], the AC50 was 38.9 µM (active). `O=c1[nH]cccc1O`: in assay [3], the AC50 was 25.7 µM (active). Still for that read-out and setting: the same measure for `CCN(CC)c1ccc2c(c1)Oc1cc(N(CC)CC)ccc1C21OC(=O)c2ccccc21`: 8.06 µM (active); for `Cc1ccc(S(=O)(=O)C(I)I)cc1`: 4.22 µM (active). Consider `FC(F)(F)C(F)(F)C(F)(F)C(F)(F)C(F)(F)C(F)(F)C(F)(F)CCI`, for which the call in assay [3] was inactive. With `CCN(CCO)S(=O)(=O)C(F)(F)C(F)(F)C(F)(F)C(F)(F)C(F)(F)C(F)(F)C(F)(F)C(F)(F)F`, the AC50 in assay [3] is 20.2 µM (active). Take `CN(N=O)C(=O)N[C@@H]1[C@@H](O)[C@H](O)[C@@H](CO)O[C@@H]1O`: the outcome in assay [3] was inactive.

For `COc1ccccc1C=O`, the molecule was called inactive in assay [3]. `Cc1cc(O)c(C(C)(C)C)cc1C(C)(C)C`: the AC50 in assay [3] was 23.2 µM (active). Consider `O=C(O)C(F)(F)C(F)(F)C(F)(F)C(=O)O`, for which the call in assay [3] was inactive.

Take `CCn1c2ccccc2c2ccccc21`: in assay [3], the AC50 is 66.3 µM (active). `Nc1cc([N+](=O)[O-])cc(Cl)c1O`: in assay [3], the molecule was called inactive.

On to `CC(C)=CCCC(C)O` (stereo not given), for which the result in assay [3] was inactive. With `O=S(=O)(O)CCC(F)(F)C(F)(F)C(F)(F)C(F)(F)C(F)(F)C(F)(F)C(F)(F)C(F)(F)F`, the call in assay [3] was inactive. On the same count and under the same terms, the value for `O=C(Cl)C(F)(F)C(F)(F)C(F)(F)C(F)(F)C(F)(F)C(F)(F)F` was “inactive”; that for `NC(=O)C(F)(F)C(F)(F)C(F)(F)C(F)F` was “inactive”.

With `CCCCOC(=O)[C@H](C)O`, the result in assay [3] was inactive. Same read-out and setting: the same measure for `C#CC(O)CCC` (stereo not given): “inactive”.

Consider `CCC(=O)OC(C)c1ccccc1` (stereo not given), for which, in assay [3], the AC50 is 79.9 µM (active).

As for `CCCCCCCCCCCCCCCCC`, in assay [3], the result was inactive. As for `CC(C)OC(=O)COc1ccc(Cl)cc1Cl`, the AC50 in assay [3] is 66.8 µM (active). Consider `Cc1cccc(C)n1`, for which, in assay [3], the molecule was classed as inactive. Still for that read-out and setting: the same measure for `O=C(O)C(F)(F)C(F)(F)C(F)(F)OC(F)(C(F)(F)F)C(F)(F)F`: “inactive”; for `C=CCOC(=O)CC(C)C`: “inactive”; for `OCCCc1cccnc1`: “inactive”. `COCCC(=O)OC`: the molecule was classed as inactive in assay [3]. `CSc1ccc(Cl)cc1`: the outcome in assay [3] was inactive. Same read-out and setting: the value for `O=C(O)CCC(F)(F)C(F)(F)C(F)(F)F` was “inactive”. On to `OCC1CCCO1` (stereo not given), for which the AC50 in assay [4] was 0.585 µM (active). As for `F[Si-2](F)(F)(F)(F)F`, the result in assay [4] and in assay [5] was inactive.
